Results on 13 compounds are retold here after PubChem BioAssay.

The subject of assay [1] is Human papillomavirus type 1a protein E7 (residues 44-93). The experiment in a line: small molecules binding HPV E7 44-93 – biochemical, small-molecule microarray, residues 44-93, 635 nm fluorescence, primary screen (AID 1108).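 Also: E7 fragment applied at 1 µg/mL in TBST for 1 h at 4 C; score combines spot fluorescence with its signal to noise ratio.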 The conditions noted are these: fluorescence 635 nm, higher = more signal.
Assay [2] is described as follows: hepatitis C replication reporter changes, two-sided – Huh7 cells, luciferase reporter, HCV replication inhibitor project, primary screen (AID 1109).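 Also: huh7 hepatoma cells harbouring a luciferase neomycin HCV replicon reporter; luciferase luminescence as measure of HCV replicon replication; test concentration not given here.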 As to conditions: Huh7 HCV replicon luciferase reporter, 48 h; higher = more signal. In general terms: A reporter such as luciferase makes a cellular process visible.
The target of assay [3] is Left-right determination factor 2 (Homo sapiens) (UniProt O00292). The experiment in a line: small molecules binding LEFTY2 protein – biochemical, small-molecule microarray, 635 nm fluorescence scan, primary screen (AID 1110). The conditions noted are these: higher = more signal.
The target of assay [4] is Calmodulin-1 (Homo sapiens) (UniProt P0DP23). The assay can be described thus: small molecules binding calmodulin-1 with EGTA – biochemical, small-molecule microarray, Cy5-labelled CALM1, profiling panel (AID 1111).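 Also: labelled calmodulin applied in Tris saline Tween buffer holding calcium plus EGTA and DTT.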 As to conditions: Cy5-CALM1 binding fluorescence, higher = more signal.
Assay [5] shares this target. The assay can be described thus: small molecules binding Ca-loaded calmodulin-1 – biochemical, small-molecule microarray, Cy5-labelled CALM1, plus calcium, artefact control for SMM control-protein annotation, profiling panel (AID 1112).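 Also: score merges spot fluorescence with signal to noise from triplicate slides.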 The conditions noted are these: Cy5-CALM1 binding fluorescence, higher = more signal.
The nature of assay [6]: probe aWnt5a binding to arrayed compounds – biochemical, biotinylated probe, 635/667 nm fluorescence, primary screen (AID 1113).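 Also: score merges 667 nm fluorescence intensity with signal-to-noise per printed feature.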 As to conditions: small-molecule microarray, higher = more signal.
Assay [7] is described as follows: probe aShh binding to arrayed compounds – biochemical, biotinylated probe, 635/667 nm fluorescence, primary screen (AID 1114).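 Also: probe is biotin-labelled aShh protein from a stem cell growth factor screen; measures binding of labelled protein to compounds printed on the slide; score merges feature fluorescence at 667 nm with signal-to-noise.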 The conditions noted are these: small-molecule microarray, higher = more signal.
Assay [8] can be described thus: probe aNog binding to arrayed compounds – biochemical, biotinylated probe, 635/667 nm fluorescence, primary screen (AID 1115).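 Also: probe is biotinylated aNog protein used at 0.15 µg/mL for 1 h at 4 C; z-score combines 667 nm fluorescence of each spot with its signal to noise.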 As to conditions: small-molecule microarray, higher = more signal.
Assay [9] deals with Torsin-1A-interacting protein 1 (Homo sapiens) (UniProt Q5JTV8). The assay can be described thus: compound microarray binding of lysate hLAP1 – cell lysate, small-molecule microarray, COS7 lysate, 635/667 nm fluorescence, primary screen (AID 1116). As to conditions: 635 nm fluorescence, higher = more signal.
Assay [10] addresses Alpha-bungarotoxin (Bungarus multicinctus) (UniProt P60615). The assay can be described thus: compounds binding labelled alpha-BTX control protein – biochemical, small-molecule microarray, Alexa647 label, 635/667 nm fluorescence, artefact control for SMM control protein annotation, profiling panel (AID 1117). The conditions noted are these: alpha-BTX-A647 binding fluorescence, higher = more signal.

Chain of Alpha-bungarotoxin (Bungarus multicinctus) (P60615 whole entry, looked up): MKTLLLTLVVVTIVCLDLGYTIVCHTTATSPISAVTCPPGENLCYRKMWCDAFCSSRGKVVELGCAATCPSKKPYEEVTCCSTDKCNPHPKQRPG
Chain of Left-right determination factor 2 (Homo sapiens) (O00292 whole entry, looked up): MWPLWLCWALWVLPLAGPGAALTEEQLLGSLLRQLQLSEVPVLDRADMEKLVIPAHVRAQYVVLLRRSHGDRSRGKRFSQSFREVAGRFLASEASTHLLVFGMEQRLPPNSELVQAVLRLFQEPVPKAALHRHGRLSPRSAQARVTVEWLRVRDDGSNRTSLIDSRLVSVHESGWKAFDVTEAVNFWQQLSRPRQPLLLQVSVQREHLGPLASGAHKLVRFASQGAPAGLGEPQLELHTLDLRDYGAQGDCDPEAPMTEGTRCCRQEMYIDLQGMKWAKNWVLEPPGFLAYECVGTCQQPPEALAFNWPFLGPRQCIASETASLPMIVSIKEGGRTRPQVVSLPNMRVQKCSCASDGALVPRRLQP
Chain of Torsin-1A-interacting protein 1 (Homo sapiens) (Q5JTV8 whole entry, looked up): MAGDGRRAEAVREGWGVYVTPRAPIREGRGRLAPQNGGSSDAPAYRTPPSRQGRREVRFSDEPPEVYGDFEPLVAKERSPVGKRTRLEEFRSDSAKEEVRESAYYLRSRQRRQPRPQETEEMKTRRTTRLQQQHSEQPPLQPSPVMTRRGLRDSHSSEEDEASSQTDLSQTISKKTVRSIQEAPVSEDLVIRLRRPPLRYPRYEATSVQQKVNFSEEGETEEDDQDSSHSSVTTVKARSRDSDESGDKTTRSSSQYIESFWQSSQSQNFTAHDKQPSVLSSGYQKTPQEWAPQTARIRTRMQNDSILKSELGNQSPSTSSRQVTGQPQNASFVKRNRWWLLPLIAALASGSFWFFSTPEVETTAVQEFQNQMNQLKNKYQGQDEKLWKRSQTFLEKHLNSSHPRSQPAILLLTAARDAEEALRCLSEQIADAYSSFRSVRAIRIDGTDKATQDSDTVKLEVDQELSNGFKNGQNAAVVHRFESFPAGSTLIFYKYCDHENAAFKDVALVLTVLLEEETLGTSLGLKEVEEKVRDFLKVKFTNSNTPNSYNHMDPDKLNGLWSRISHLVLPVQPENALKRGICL

On to `Cc1ccc(S(=O)(=O)N[C@H]2COC(=O)CC=C[C@@H](C)COC(=O)CC=C[C@@H]2C)cc1`, for which the composite z-score in [1] is -0.572; in assay [3], 0.449; in [4] it was -0.606; in assay [5], -1.24; in assay [6], -0.12; in assay [7], -0.153. The values for the composite z-score in assay [8], in [9] and in [10] were -0.222, 0.163 and -0.361, respectively. The compound also registered a z-score in assay [2] of 0.391.
Turning to `O=C1[C@H]2[C@H]3[C@H](O)[C@H](O)CC(=NOC[C@@H](O)COCc4ccco4)[C@@H]3CC[C@H]2C(=O)N1C[C@@H]1CCCO1`, the composite z-score was 0.0714 in assay [1]; 1.11 in assay [3]; -1.05 in [4]; -1.73 in assay [5]; -0.117 in assay [6]; -0.0553 in assay [7]. Also, the composite z-score in assay [8] was -0.218; in assay [9], 0.3; in [10], -0.075. In assay [2], this compound returned a z-score of 0.557.
Take `C[C@@H](c1ccccc1)N1C(=O)[C@H]2[C@H]3[C@H](O)[C@H](O)CC(=NO[C@@H]4O[C@H](CO)[C@@H](O)[C@H](O)[C@H]4O)[C@H]3CC[C@H]2C1=O`: the composite z-score is 0.668 in assay [1]; 0.414 in assay [3]; -0.222 in assay [4]; -0.461 in assay [5]; -0.196 in [6]; 0.147 in assay [7]. Besides, the composite z-score in assay [8] was -0.206; in assay [9], 0.163; in assay [10], 0.556. The compound further yielded a z-score in assay [2] of -0.087.
Turning to `Cc1cc2c(nc1C)CCCCN2CC(C)ON=C1[C@H]2CCn3c(=O)n(-c4ccccc4)c(=O)n3[C@H]2[C@H](O)[C@@H]2O[C@H]12` (stereo not given in full), the composite z-score in assay [1] was -0.0964; in assay [3], 0.769; in assay [4], -0.895; in assay [5], -1.2; in assay [6] it was 0.0839; in assay [7] it was 0.258. For the same compound, the composite z-score in [8] is 0.0531; in assay [9] it was 0.369; in assay [10] it was 0.473. The z-score in [2] was -4.63.
On to `CC(C)CON=C1C[C@@H](O)[C@@H](O)[C@@H]2[C@@H]3C(=O)N(c4cccc(Oc5ccccc5)c4)C(=O)[C@@H]3CC[C@@H]12`, for which the composite z-score in assay [1] was 1.35; in assay [3], 0.374; in [4], 1.05; in [5], -0.426; in [6], 0.0215; in [7] it was -0.221. Also, the composite z-score is -0.158 in [8], 1.06 in assay [9] and 0.538 in assay [10]. This compound also yielded a z-score in [2] of 0.251.
Consider `CCOC(=O)[C@H](CC(C)C)NC(=O)CCC1CC(OC(=O)NCc2cccc3ccccc23)CC2(CCCC(COC(=O)NCc3cccc(C(F)(F)F)c3)O2)O1` (stereo not given in full), for which the composite z-score is 0.0567 in [1]; 0.67 in assay [3]; -0.333 in [4]; -0.568 in assay [5]; -0.0643 in assay [6]; -0.0626 in assay [7]. The composite z-score in assay [8] was -0.158; in assay [9], -0.0162; in assay [10] it was 0.157. Besides, in [2], the z-score was 1.32.
As for `CCc1cc2c(nc1CC)CCN(CCC(C)=NO[C@H](C)c1cn([C@H](CO)Cc3ccccc3)nn1)C2`, the composite z-score in assay [1] was 0.21; in assay [3] it was 0.437; in [4], -0.315; in assay [5], -0.439; in assay [6] it was -0.0165; in assay [7], 1.19. Moreover, the composite z-score in [8] was -0.4; in [9], 0.967; in assay [10] it was 0.568. The z-score in assay [2] was -2.38.
For the compound `CC(C)(C)N1C(=O)[C@H]2[C@H]3[C@H](O)[C@H](O)CC(=O)[C@H]3CC[C@H]2C1=O`, the composite z-score was 0.487 in assay [1]; 0.473 in assay [3]; 0.133 in assay [4]; -0.816 in [5]; 0.0267 in assay [6]; -0.186 in assay [7]. For the same compound, the composite z-score is -0.0996 in assay [8], 0.274 in [9] and 0.642 in assay [10]. Also, the z-score in assay [2] was -0.041.
Consider `CO[C@@H]1COC(=O)CC=C[C@@H](C)[C@@H]2C=C[C@H](O)[C@@H](COC(=O)CC=C[C@H]1C)O2`, for which the composite z-score was -0.913 in [1]; 1.5 in assay [3]; -1.12 in [4]; -2.14 in assay [5]; -0.224 in [6]; -0.0146 in [7]. Moreover, the composite z-score is -0.349 in assay [8], 0.27 in assay [9] and 0.149 in assay [10]. The same compound showed a z-score in assay [2] of 0.0581.
Take `COc1ccc(O[C@H]2C=C[C@@H](c3ccccc3)O[C@@H]2COC(=O)CCC(C)=NOC(C)CN2CCCc3nc(C)c(C)cc32)cc1` (stereo not given in full): the composite z-score was 1.31 in [1]; 0.646 in assay [3]; 0.0727 in assay [4]; -0.384 in [5]; -0.124 in assay [6]; 0.0278 in assay [7]. Further, the composite z-score in assay [8] amounted to 0.109; in [9], 0.4; in assay [10], 0.463. This compound also returned a z-score in assay [2] of -1.81.
As for `CC(CCN1CCCc2nc(C)c(C)cc21)=NOC(C)CN1CCCCc2nc(C)c(C)cc21` (stereo not given), the composite z-score in [1] was 1.35; in assay [3], 0.984; in assay [4], 0.341; in [5], -0.568; in assay [6], 0.159; in assay [7] it was 0.689. The values for the composite z-score in assay [8], in [9] and in assay [10] were 0.57, 0.436 and 0.714, respectively. In assay [2], this compound displayed a z-score of -1.66.
On to `CCOC(=O)NN=C1C[C@@H](O)[C@@H](O)[C@@H]2[C@@H]3C(=O)N(Cc4ccccc4)C(=O)[C@@H]3CC[C@H]12`, for which the composite z-score was -0.0228 in [1]; 0.545 in assay [3]; 0.903 in [4]; -0.677 in assay [5]; -0.0529 in [6]; -0.0626 in [7]. The composite z-score is -0.158 in [8], -0.273 in assay [9] and 0.405 in [10]. Moreover, the z-score in assay [2] was determined as 0.47.
For the compound `CCOC(=O)[C@H](Cc1ccccc1)NC(=O)CCC1CC(OC(=O)NCCc2ccc(F)cc2)CC2(CCCC(COC(=O)NCc3ccccc3)O2)O1` (stereo not given in full), the composite z-score in assay [1] was 1.29; in assay [3], 0.829; in assay [4] it was 0.774; in assay [5] it was -0.129; in assay [6], -0.157; in [7], 1.15. The composite z-score is -0.118 in assay [8], 0.601 in [9] and 0.154 in [10]. The compound further yielded a z-score in assay [2] of -0.929.
